PubChem BioAssay (EPA / NIEHS)
Values joined by “and” are separate entries in the source; they are usually repeats but may differ in a detail not shown here. Equal entries are not always repeated. Inconclusive results are not listed. The source holds several records for some structures; these can differ, active in one and inactive in another. Active and inactive are the calls of the source. The calls were made as follows, unless noted: active = hit-call score of the fitted dose curve at least 0.9, where 1 is the maximum; inactive = score below 0.9.

Legend:
[1] = read-out: Transforming Growth Factor (TGFB1), TGFB1 (gene 7040); experiment: LTEA_HepaRG_TGFB1: Life Technologies and Expression Analysis (LTEA) Assay for Transforming Growth Factor (TGFB1) Transporter using HepaRG (AID 2283533); conditions: mRNA level, 48 h; actives raise or lower the signal
Method in brief: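 Differentiated human HepaRG cells in serum-free induction medium were exposed in duplicate for 48 h to eight concentrations (top 100 uM, half-log steps, 0.5% DMSO). TGFB1 mRNA was quantified by qRT-PCR, normalized to ACTB, GAPDH, POLR2A, and fitted bidirectionally against DMSO.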

TIMP1, TIMP1 (gene 7076) = experiment: LTEA_HepaRG_TIMP1: Life Technologies and Expression Analysis (LTEA) Assay for TIMP1 using HepaRG (AID 2283534); conditions: mRNA level, 48 h; actives raise or lower the signal
Method in brief: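 Differentiated human HepaRG cells in serum-free induction medium were exposed 48 h to chemicals (8 half-log concentrations, top 100 uM, 0.5% DMSO). TIMP1 mRNA was quantified by TaqMan qRT-PCR, normalized to ACTB/GAPDH/POLR2A; bidirectional fit versus DMSO.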

[2] = read-out: Tumor necrosis factor receptor 1 (TNFRSF1A), TNFRSF1A (gene 7132); experiment: LTEA_HepaRG_TNFRSF1A: Life Technologies and Expression Analysis (LTEA) Assay for Tumor necrosis factor receptor 1 (TNFRSF1A) using HepaRG (AID 2283535); conditions: mRNA level, 48 h; actives raise or lower the signal
Method in brief: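 Differentiated human HepaRG cells were exposed in duplicate for 48 h in serum-free induction medium to eight concentrations (top 100 uM, half-log steps, 0.5% DMSO). TNFRSF1A mRNA was quantified by qRT-PCR, normalized to ACTB, GAPDH and POLR2A, then fitted bidirectionally against DMSO.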

[3] = read-out: Thyroid Hormone Responsive (THRSP), THRSP (gene 7069); experiment: LTEA_HepaRG_THRSP: Life Technologies and Expression Analysis (LTEA) Assay for Thyroid Hormone Responsive (THRSP) using HepaRG (AID 2283536); conditions: mRNA level, 48 h; actives raise or lower the signal
Method in brief: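 qRT-PCR read-out (Fluidigm TaqMan), housekeeping-normalized (ACTB/GAPDH/POLR2A). HepaRG, 48 h chemical exposure, 8-pt half-log series from 100 uM in 0.5% DMSO, duplicates. Bidirectional curve fit vs 0.5% DMSO baseline.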

[4] = read-out: Cellular tumor antigen p53 (Homo sapiens) (UniProt P04637); experiment: LTEA_HepaRG_TP53: Life Technologies and Expression Analysis (LTEA) Assay for Tumor Protein P53 (TP53) using HepaRG (AID 2283537); conditions: mRNA level, 48 h; actives raise or lower the signal
Method in brief: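 Gain or loss of TP53 mRNA signal is scored relative to 0.5% DMSO after 48 h chemical treatment of HepaRG liver cells, tested in duplicate at eight half-log concentrations up to 100 uM.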

[5] = read-out: UDP glucuronosyltransferase (UGT1A1), UGT1A1 (gene 54658); experiment: LTEA_HepaRG_UGT1A1: Life Technologies and Expression Analysis (LTEA) Assay for UDP glucuronosyltransferase (UGT1A1) using HepaRG (AID 2283538); conditions: mRNA level, 48 h; actives raise or lower the signal
Method in brief: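 mRNA induction or loss of UGT1A1, by TaqMan qRT-PCR, in duplicate HepaRG wells after 48 h exposure to half-log dilutions topping at 100 uM; DMSO (0.5%) served as baseline.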

[6] = read-out: UDP glucuronosyltransferase (UGT1A6), UGT1A6 (gene 54578); experiment: LTEA_HepaRG_UGT1A6: Life Technologies and Expression Analysis (LTEA) Assay for UDP glucuronosyltransferase (UGT1A6) using HepaRG (AID 2283539); conditions: mRNA level, 48 h; actives raise or lower the signal
Method in brief: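 Human HepaRG cells were dosed for 48 h in serum-free induction medium with 0.5% DMSO vehicle, eight-point half-log series from 100 uM, in duplicate. UGT1A6 mRNA was measured by qRT-PCR, normalized to ACTB, GAPDH, POLR2A, and fitted bidirectionally against DMSO.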

[7] = read-out: X-box binding protein 1 (XBP1), XBP1 (gene 7494); experiment: LTEA_HepaRG_XBP1: Life Technologies and Expression Analysis (LTEA) Assay for X-box binding protein 1 (XBP1) using HepaRG (AID 2283540); conditions: mRNA level, 48 h; actives raise or lower the signal
Method in brief: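 Differentiated human HepaRG cells in serum-free induction medium were exposed in duplicate for 48 h to eight half-log concentrations up to 100 uM in 0.5% DMSO. XBP1 mRNA was quantified by qRT-PCR, normalised to ACTB, GAPDH and POLR2A, with bidirectional fitting against DMSO.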

[8] = LTEA_HepaRG_LDH_cytotoxicity: Cytotoxicity Assessment in the Life Technologies and Expression Analysis (LTEA) Assay (AID 2283563; active = hit-call score of the fitted dose curve at least 0.9, where 1 is the maximum;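 as to AC50: LDH activity released into spent culture medium as a marker of cell death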)
Method in brief: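 Differentiated human HepaRG cells, plated 48 h beforehand, were switched to serum-free induction medium and exposed for 48 h to eight half-log concentrations (top 100 uM) in 0.5% DMSO. LDH was measured in spent medium; activity was fitted relative to DMSO vehicle.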

[9] = ATG_XTT_Cytotoxicity: Cytotoxicity Assessment in the Attagene TRANS-FACTORIAL HepG2 Assay (AID 2283584; active = hit-call score of the fitted dose curve at least 0.9, where 1 is the maximum)
Method in brief: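 HepG2 human liver cells, transiently transfected with multiple GAL4-UAS reporter units, were dosed and read at 24 h by XTT as cell number. Loss of signal was fitted relative to DMSO negative control baseline.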

Measured: AC50

Chain of Cellular tumor antigen p53 (Homo sapiens) (P04637 whole entry, looked up): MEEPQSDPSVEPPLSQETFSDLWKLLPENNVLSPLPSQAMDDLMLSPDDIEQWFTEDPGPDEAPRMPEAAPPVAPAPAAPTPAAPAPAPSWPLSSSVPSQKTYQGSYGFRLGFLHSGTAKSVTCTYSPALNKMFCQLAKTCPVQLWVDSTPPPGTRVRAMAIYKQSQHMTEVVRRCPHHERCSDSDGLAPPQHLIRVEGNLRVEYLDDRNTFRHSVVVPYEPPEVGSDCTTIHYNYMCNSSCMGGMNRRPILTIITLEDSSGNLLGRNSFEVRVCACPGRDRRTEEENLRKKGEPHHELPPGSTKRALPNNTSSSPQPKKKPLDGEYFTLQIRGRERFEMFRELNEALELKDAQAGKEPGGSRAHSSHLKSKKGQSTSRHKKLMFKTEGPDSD

CCON=C(CC)C1=C(O)CC(c2c(C)cc(C)cc2C)CC1=O (stereo not given)
active: [3] 50 µM | [5] 27.9 µM
not listed: [9]
inactive: all other assays above

COC(=O)C=C(C)OP(=O)(OC)OC
not listed: [9]
inactive: all other assays above

CN(C)C(=S)SSC(=S)N(C)C
not listed: [9]
inactive: all other assays above

CCc1nn(C)c(C(=O)NCc2ccc(C(C)(C)C)cc2)c1Cl
active: [1] 50 µM | TIMP1, TIMP1 (gene 7076) 28 µM | [2] 27.4 µM | [3] 1.06 µM | [4] 12.1 µM | [5] 27.8 µM | [6] 37.1 µM | [7] 13.6 µM | [8] 27.3 µM

O=C(O)COc1nc(Cl)c(Cl)cc1Cl
not listed: [9]
inactive: all other assays above

C=CCC1=C(C)[C@@H](OC(=O)[C@@H]2[C@@H](C=C(C)C)C2(C)C)CC1=O
not listed: [8] | [9]
inactive: all other assays above

Cc1c(F)c(F)c(COC(=O)C2C(/C=C(\Cl)C(F)(F)F)C2(C)C)c(F)c1F (stereo not given)
not listed: [9]
inactive: all other assays above

O=C(O)c1nc(Cl)ccc1Cl
not listed: [9]
inactive: all other assays above

CCCCNC(=O)n1c(NC(=O)OC)nc2ccccc21
active: [5] 18.6 µM
not listed: [9]
inactive: all other assays above

CC(Oc1ccc(Cl)cc1Cl)C(=O)O (stereo not given)
not listed: [9]
inactive: all other assays above

CO/C=C(/C(=O)OC)c1ccccc1Oc1cc(Oc2ccccc2C#N)ncn1
inactive: [1] | TIMP1, TIMP1 (gene 7076) | [2] | [3] | [7] | [9]
active: [3] 93.2 µM and 80.5 µM | [4] 84.8 µM and 83.1 µM and 83 µM | [5] 88.7 µM and 87.6 µM and 83.3 µM | [6] 78.4 µM and 80.9 µM and 86.7 µM | [8] 74.8 µM and 77.6 µM and 80.7 µM

CS/C(C)=N/OC(=O)N(C)SN(C)C(=O)O/N=C(\C)SC
active: [5] 29.1 µM
not listed: [9]
inactive: all other assays above

CCOC(=O)CC(SP(=S)(OC)OC)C(=O)OCC (stereo not given)
not listed: [9]
inactive: all other assays above

N#Cc1cc(Br)c(O)c(Br)c1
active: [1] 14.2 µM | TIMP1, TIMP1 (gene 7076) 10.2 µM | [2] 16.9 µM | [3] 22.6 µM | [4] 10.4 µM | [5] 17 µM | [6] 23.5 µM | [7] 10.5 µM | [8] 66.8 µM

CCCN(CCC)c1c([N+](=O)[O-])cc(S(N)(=O)=O)cc1[N+](=O)[O-]
active: [1] 93.9 µM | TIMP1, TIMP1 (gene 7076) 93.9 µM | [2] 82.1 µM | [5] 7.17 µM and 86.5 µM and 89.5 µM | [6] 79.1 µM and 78.9 µM | [7] 96.7 µM and 79.1 µM | [8] 76.5 µM and 78.3 µM and 77.5 µM
inactive: [1] | TIMP1, TIMP1 (gene 7076) | [2] | [3] | [6] | [7] | [9]

CC1COC(Cn2cncn2)(c2ccc(Oc3ccc(Cl)cc3)cc2Cl)O1 (stereo not given)
inactive: [7]
active: [1] 89.8 µM | TIMP1, TIMP1 (gene 7076) 77 µM | [2] 72.2 µM | [3] 7.86 µM | [4] 11.6 µM | [5] 50 µM | [6] 63.9 µM | [8] 58.7 µM

O=C(Nc1ccccc1)Nc1ccnc(Cl)c1
active: [1] 80 µM | TIMP1, TIMP1 (gene 7076) 74.9 µM | [2] 96.7 µM | [4] 74 µM | [5] 79.6 µM | [6] 76.8 µM | [7] 72.1 µM | [8] 39.4 µM
inactive: [3]

CCOc1cc(Oc2ccc(C(F)(F)F)cc2Cl)ccc1[N+](=O)[O-]
active: [1] 19 µM | [3] 21.7 µM | [4] 14 µM | [5] 5.1 µM
not listed: [9]
inactive: all other assays above

Fc1ccc(Oc2ccnc3cc(Cl)cc(Cl)c23)cc1
active: [1] 50 µM | [3] 76.2 µM | [5] 13.3 µM
not listed: [9]
inactive: all other assays above

CC(C)C1(C)N=C(c2nc3ccccc3cc2C(=O)O)NC1=O (stereo not given)
not listed: [8] | [9]
inactive: all other assays above

CCNc1nc(Cl)nc(NCC)n1
active: [5] 3.7 µM
not listed: [9]
inactive: all other assays above

COC(=O)c1ccccc1C(=O)OC
not listed: [9]
inactive: all other assays above

N#CC(CCc1ccc(Cl)cc1)(Cn1cncn1)c1ccccc1 (stereo not given)
active: [1] 66.7 µM | [3] 90.7 µM | [4] 75.5 µM | [5] 74.9 µM | [6] 81.9 µM | [7] 80.3 µM | [8] 37.5 µM
inactive: TIMP1, TIMP1 (gene 7076) | [2]

COP(N)(=O)SC (stereo not given)
not listed: [9]
inactive: all other assays above

Cc1ccc(-c2c(Cl)nc(C#N)n2S(=O)(=O)N(C)C)cc1
inactive: [1] | [4]
active: TIMP1, TIMP1 (gene 7076) 22.4 µM | [2] 34.9 µM | [3] 6.18 µM | [5] 37.4 µM | [6] 27.4 µM | [7] 90.6 µM | [8] 8.94 µM

N#Cc1nn(-c2c(Cl)cc(C(F)(F)F)cc2Cl)c(N)c1S(=O)C(F)(F)F (stereo not given)
active: TIMP1, TIMP1 (gene 7076) 66.7 µM | [3] 27.3 µM | [4] 32 µM | [5] 37.6 µM | [6] 44.8 µM | [7] 68.6 µM | [8] 34.2 µM
inactive: [1] | [2] | [9]
